# Inconclusive results are not listed. Entries that show only a call come without a potency. A number with no mark means an inactive call. Activity calls are given as the source filed them. Unless noted, calls follow the shape of the dose curve; as a rule, active = well fitted curve in the direction sought with a large enough effect in the repeat runs; inconclusive = weak or mixed curves; inactive = no such curve, though single readings can be large; an effect the other way counts as inactive or inconclusive. Positions of bridges follow the written chain, without caps; N, C: chain ends. Non-standard residues stand in square brackets, D forms with d. Residues, ends and D or L forms follow the SMILES beside them. hArg = N=C(N)NCCCC[C@H](N)C(=O)O; Mpa = O=C(O)CCS
# Key:
# [1] = target: Aryl hydrocarbon receptor (Homo sapiens) (UniProt P35869); assay: qHTS assay to identify small molecule that activate the aryl hydrocarbon receptor (AhR) signaling pathway (AID 743085); also: nearly all actives have a fitted effect of over 15% in size; also: potency is read from the fitted curve at half-maximal effect;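 as to activation: HG2L7.5c1 human HepG2 liver cells with stably integrated DRE-driven firefly reporter; series mostly up to about 70 µM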
# Summary of the method: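 HepG2 cells stably carrying a 20-DRE firefly luciferase reporter (HG2L7.5c1) treated with compound for 24 hr at 37C. Luciferase read by ONE-Glo luminescence, with CellTiter-Fluor viability read first.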
# [2] = qHTS assay to identify small molecule that activate the aryl hydrocarbon receptor (AhR) signaling pathway - cell viability counter screen (AID 743086);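 also: HepG2 liver cells carrying the AhR DRE luciferase reporter; series mostly up to about 70 µM; nearly all actives have a fitted effect of over 45% in size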
# Summary of the method: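 HepG2-AhR-luc (HG2L7.5c1) cells, 4000/well, treated 24 h at 37 C with compound; viability measured as CellTiter-Fluor fluorescence after 30 min in the same wells as the luciferase read.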
# [3] = target: Peroxisome proliferator-activated receptor gamma (Homo sapiens) (UniProt P37231); assay: qHTS assay to identify small molecule agonists of the peroxisome proliferator-activated receptor gamma (PPARg) signaling pathway (AID 743094; active = well fitted activation curve with a large enough effect in the signal ratio in the repeat runs, not every such curve was filed as active; the % refers to the signal ratio; also: potency is read from the fitted curve at half-maximal effect)
# Summary of the method: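 Compounds dissolved in DMSO were added to PPARg UAS-bla HEK293H cells for 17 h at 37C, and reporter expression was quantified by fluorescence intensity after 1 h with LiveBLAzer B/G FRET substrate.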
# [4] = target: Peroxisome proliferator-activated receptor gamma (Homo sapiens) (UniProt P37231); assay: qHTS assay to identify small molecule antagonists of the peroxisome proliferator-activated receptor gamma (PPARg) signaling pathway (AID 743191; calls by dose curve; also: series mostly up to about 63 µM; nearly all actives have a fitted effect of over 30% in size)
# Summary of the method: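 GeneBLAzer PPARg UAS-bla HEK293H cells, 5 h post-plating, exposed to compounds 17 h at 37C. LiveBLAzer B/G FRET substrate added for 1 h at room temperature; beta-lactamase reporter read by fluorescence intensity.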
# [5] = qHTS assay to identify small molecule antagonists of the peroxisome proliferator-activated receptor gamma (PPARg) signaling pathway - cell viability counter screen (AID 743194); also: nearly all actives have a fitted effect of over 55% in size
# Summary of the method: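 Cytotoxicity counter screen in PPARg-bla HEK293H cells, same wells as reporter assay. Compounds plus 50 nM rosiglitazone (final) for 17 h at 37 C, then viability read by CellTiter-Glo luminescence.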
# [6] = qHTS assay for small molecule agonists of the antioxidant response element (ARE) signaling pathway (AID 743202; active = well fitted activation curve with a large enough effect in the signal ratio in the repeat runs, not every such curve was filed as active; the % refers to the signal ratio)
# Summary of the method: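 Agonist mode reporter screen: HepG2 cells with ARE-controlled beta-lactamase are incubated with test compounds for 16 h at 37 C, and beta-lactamase activity is measured as fluorescence of cleaved B/G FRET substrate.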
# [7] = qHTS assay for small molecule agonists of the antioxidant response element (ARE) signaling pathway - cell viability counter screen (AID 743203; calls by dose curve; also: nearly all actives have a fitted effect of over 55% in size)
# Summary of the method: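 Following 16 hrs of compound treatment at 37C, HepG2 cells with an ARE-controlled beta-lactamase gene were lysed with CellTiter-Glo. Luminescence was read after 30 min at room temperature.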
# [8] = qHTS assay for small molecule activators of the heat shock response signaling pathway - cell viability counter screen (AID 743209); also: nearly all actives have a fitted effect of over 50% in size
# Summary of the method: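 Readout: CellTiter-Glo luminescence, 30 min at room temperature. System: HSE-bla HeLa cells, 1500/well, plated overnight. Treatment: compounds in DMSO, 5 h at 37 C.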
# [9] = qHTS assay to identify small molecule agonists of the peroxisome proliferator-activated receptor delta (PPARd) signaling pathway - cell viability counter screen (AID 743211); also: nearly all actives have a fitted effect of over 55% in size
# Summary of the method: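 PPARd-bla HEK293H cells (3000/well) were pre-incubated 5 h at 37 C, then exposed to compound for 17 h at 37 C. After 2 h with LiveBLAzer substrate, CellTiter-Glo was added to the same wells; luminescence read after 30 min at room temperature.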
# [10] = target: Peroxisome proliferator-activated receptor delta (Homo sapiens) (UniProt Q03181); assay: qHTS assay to identify small molecule agonists of the peroxisome proliferator-activated receptor delta (PPARd) signaling pathway (AID 743212; calls by dose curve)
# Summary of the method: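 Quantitative high-throughput agonist screen in a HEK293H beta-lactamase reporter line under UAS control. Compounds in DMSO, at 37 C. Fluorescence read after 2 h with FRET substrate at room temperature.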
# [11] = qHTS assay to identify small molecule antagonists of the peroxisome proliferator-activated receptor delta (PPARd) signaling pathway - cell viability counter screen (AID 743213); also: nearly all actives have a fitted effect of over 50% in size
# Summary of the method: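 PPARd-bla HEK293H cells (3000/well) got compound plus 300 nM L165041 agonist for 17 h at 37 C. Viability in the same wells came from CellTiter-Glo luminescence after 30 min at room temperature.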
# [12] = qHTS assay to identify small molecule agonists of the farnesoid-X-receptor (FXR) signaling pathway - cell viability counter screen (AID 743218); also: nearly all actives have a fitted effect of over 45% in size
# Summary of the method: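 Parallel cytotoxicity test: compound-treated (16 h, 37 C) HEK 293T FXR-bla reporter cells were lysed with CellTiter-Glo and luminescence recorded.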
# [13] = qHTS assay to identify small molecule antagonists of the farnesoid-X-receptor (FXR) signaling pathway - cell viability counter screen (AID 743221; active = well fitted cell-killing curve with a large enough effect in the repeat runs, not every such curve was filed as active; also: nearly all actives have a fitted effect of over 50% in size)
# Summary of the method: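 GeneBLAzer FXR-UAS-bla HEK 293T cells, compound plus chenodeoxycholic acid (50 uM final), 16 h at 37 C. CellTiter-Glo added to the same wells after the beta-lactamase read; luminescence read after 30 min at room temperature as viability.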
# [14] = target: Vitamin D3 receptor (Homo sapiens) (UniProt P11473); assay: qHTS assay to identify small molecule agonists of the vitamin D receptor (VDR) signaling pathway (AID 743222; calls by dose curve)
# Summary of the method: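 In VDR-bla cells, compound-induced beta-lactamase expression is quantified by FRET substrate fluorescence. Treatment lasts 16 h at 37C; substrate develops 2 h at room temperature.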
# [15] = target: Vitamin D3 receptor (Homo sapiens) (UniProt P11473); assay: qHTS assay to identify small molecule antagonists of the vitamin D receptor (VDR) signaling pathway (AID 743223; active = well fitted inhibition curve with a large enough effect in the signal ratio in the repeat runs, not every such curve was filed as active; the % refers to the signal ratio)
# Summary of the method: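 VDR-bla cells were treated with compound plus 3 nM final 1alpha,25-dihydroxyvitamin D3 for 16 h at 37C. Beta-lactamase reporter read by B/G FRET substrate fluorescence after 2 h at room temperature. qHTS format.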
# [16] = qHTS assay to identify small molecule agonists of the vitamin D receptor (VDR) signaling pathway - cell viability counter screen (AID 743224); also: series mostly up to about 63 µM; nearly all actives have a fitted effect of over 50% in size
# Summary of the method: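 Plated VDR-bla cells (4 h, 37C) received compound, incubated 16 h, then LiveBLAzer substrate 2 h RT; CellTiter-Glo added afterwards, luminescence read at 30 min.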
# [17] = target: Bile acid receptor (Homo sapiens) (UniProt Q96RI1); assay: qHTS assay to identify small molecule agonists of the farnesoid-X-receptor (FXR) signaling pathway (AID 743220; active = well fitted activation curve with a large enough effect in the signal ratio in the repeat runs, not every such curve was filed as active; the % refers to the signal ratio)
# Summary of the method: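 Beta-lactamase reporter under UAS control in GeneBLAzer FXR HEK 293T cells (5000/well) measured with LiveBLAzer FRET substrate after 2 h at room temperature. Compound exposure lasted 16 h at 37C.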
# [18] = qHTS assay for small molecule activators of the heat shock response signaling pathway (AID 743210; active = well fitted activation curve with a large enough effect in the signal ratio in the repeat runs, with a control signal flat, not every such curve was filed as active; the % refers to the signal ratio;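 also: HeLa cells with beta-lactamase reporter driven by heat shock elements; series mostly up to about 63 µM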)
# Summary of the method: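 Quantitative high-throughput format using an engineered HeLa line in which heat shock response elements drive beta-lactamase; after 5 h with compound, cells received a B/G FRET substrate and fluorescence was read.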
# [19] = target: Peroxisome proliferator-activated receptor delta (Homo sapiens) (UniProt Q03181); assay: qHTS assay to identify small molecule antagonists of the peroxisome proliferator-activated receptor delta (PPARd) signaling pathway (AID 743215; active = well fitted inhibition curve with a large enough effect in the signal ratio in the repeat runs, not every such curve was filed as active; the % refers to the signal ratio;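 also: cells stimulated with agonist L165041 at 300 nM final during compound exposure; series mostly up to about 62 µM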)
# Summary of the method: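 HEK293H UAS-bla, PPARd; agonist L165041 300 nM final with cpd in DMSO; 37 C 17 h; FRET substrate, RT 2 h; fluorescence intensity.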
# [20] = target: Bile acid receptor (Homo sapiens) (UniProt Q96RI1); assay: qHTS assay to identify small molecule antagonists of the farnesoid-X-receptor (FXR) signaling pathway (AID 743217; active = well fitted inhibition curve with a large enough effect in the signal ratio in the repeat runs, not every such curve was filed as active; the % refers to the signal ratio)
# Summary of the method: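 GeneBLAzer FXR-UAS-bla HEK 293T, CDCA-stimulated (50 uM final). Compound treatment 16 h, 37 °C. Detection: beta-lactamase cleavage of B/G FRET substrate, fluorescence.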
# Peroxisome proliferator-activated receptor gamma (Homo sapiens), sequence (P37231 whole entry, looked up): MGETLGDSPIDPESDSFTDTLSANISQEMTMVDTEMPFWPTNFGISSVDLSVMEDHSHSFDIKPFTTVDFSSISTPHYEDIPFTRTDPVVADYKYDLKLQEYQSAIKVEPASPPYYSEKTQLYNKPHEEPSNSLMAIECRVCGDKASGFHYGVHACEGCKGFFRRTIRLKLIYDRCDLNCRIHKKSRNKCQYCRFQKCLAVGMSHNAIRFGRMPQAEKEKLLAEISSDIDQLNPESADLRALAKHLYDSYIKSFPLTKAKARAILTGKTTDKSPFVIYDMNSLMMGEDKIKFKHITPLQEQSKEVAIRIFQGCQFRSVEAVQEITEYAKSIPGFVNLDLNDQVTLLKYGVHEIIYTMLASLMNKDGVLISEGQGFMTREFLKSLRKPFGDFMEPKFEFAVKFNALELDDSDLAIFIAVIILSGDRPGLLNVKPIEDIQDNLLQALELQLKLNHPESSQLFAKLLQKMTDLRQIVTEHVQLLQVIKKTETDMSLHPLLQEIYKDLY
# Bile acid receptor (Homo sapiens), sequence (Q96RI1 whole entry, looked up): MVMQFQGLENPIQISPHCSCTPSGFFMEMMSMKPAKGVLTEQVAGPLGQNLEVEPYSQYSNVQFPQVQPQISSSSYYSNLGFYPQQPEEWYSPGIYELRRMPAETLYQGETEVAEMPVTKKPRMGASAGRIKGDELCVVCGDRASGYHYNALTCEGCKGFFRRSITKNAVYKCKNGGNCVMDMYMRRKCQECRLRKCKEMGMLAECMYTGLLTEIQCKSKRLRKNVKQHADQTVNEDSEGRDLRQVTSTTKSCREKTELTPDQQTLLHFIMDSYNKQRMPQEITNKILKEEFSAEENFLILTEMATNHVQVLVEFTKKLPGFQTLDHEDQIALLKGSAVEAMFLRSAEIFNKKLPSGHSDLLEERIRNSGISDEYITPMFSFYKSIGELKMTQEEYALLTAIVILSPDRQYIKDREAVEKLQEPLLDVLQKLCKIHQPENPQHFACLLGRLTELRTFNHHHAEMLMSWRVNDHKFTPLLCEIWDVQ
# Vitamin D3 receptor (Homo sapiens), sequence (P11473 whole entry, looked up): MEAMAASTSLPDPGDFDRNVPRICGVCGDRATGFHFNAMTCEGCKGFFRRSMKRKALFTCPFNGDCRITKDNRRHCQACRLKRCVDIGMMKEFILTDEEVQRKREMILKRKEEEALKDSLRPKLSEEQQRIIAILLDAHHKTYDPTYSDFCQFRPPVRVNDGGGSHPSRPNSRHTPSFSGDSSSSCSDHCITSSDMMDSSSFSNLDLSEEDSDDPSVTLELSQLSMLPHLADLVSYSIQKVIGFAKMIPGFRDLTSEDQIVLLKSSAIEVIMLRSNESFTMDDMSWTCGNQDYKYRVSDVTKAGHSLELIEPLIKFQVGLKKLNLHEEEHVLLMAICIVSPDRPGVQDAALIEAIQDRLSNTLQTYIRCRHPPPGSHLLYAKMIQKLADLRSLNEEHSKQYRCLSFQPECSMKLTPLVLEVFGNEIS
# Peroxisome proliferator-activated receptor delta (Homo sapiens), sequence (Q03181 whole entry, looked up): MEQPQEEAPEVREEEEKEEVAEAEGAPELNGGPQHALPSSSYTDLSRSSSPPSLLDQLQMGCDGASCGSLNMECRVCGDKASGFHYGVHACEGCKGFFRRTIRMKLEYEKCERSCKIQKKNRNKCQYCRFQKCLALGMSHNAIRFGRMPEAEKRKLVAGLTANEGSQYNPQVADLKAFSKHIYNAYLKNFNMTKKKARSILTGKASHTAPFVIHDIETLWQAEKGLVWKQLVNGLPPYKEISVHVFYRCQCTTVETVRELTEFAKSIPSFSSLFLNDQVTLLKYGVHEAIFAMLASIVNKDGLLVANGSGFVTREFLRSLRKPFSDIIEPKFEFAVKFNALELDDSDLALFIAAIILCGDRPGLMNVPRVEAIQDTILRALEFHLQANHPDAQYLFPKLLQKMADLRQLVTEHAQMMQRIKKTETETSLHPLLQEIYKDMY
# Aryl hydrocarbon receptor (Homo sapiens), sequence (P35869 whole entry, looked up): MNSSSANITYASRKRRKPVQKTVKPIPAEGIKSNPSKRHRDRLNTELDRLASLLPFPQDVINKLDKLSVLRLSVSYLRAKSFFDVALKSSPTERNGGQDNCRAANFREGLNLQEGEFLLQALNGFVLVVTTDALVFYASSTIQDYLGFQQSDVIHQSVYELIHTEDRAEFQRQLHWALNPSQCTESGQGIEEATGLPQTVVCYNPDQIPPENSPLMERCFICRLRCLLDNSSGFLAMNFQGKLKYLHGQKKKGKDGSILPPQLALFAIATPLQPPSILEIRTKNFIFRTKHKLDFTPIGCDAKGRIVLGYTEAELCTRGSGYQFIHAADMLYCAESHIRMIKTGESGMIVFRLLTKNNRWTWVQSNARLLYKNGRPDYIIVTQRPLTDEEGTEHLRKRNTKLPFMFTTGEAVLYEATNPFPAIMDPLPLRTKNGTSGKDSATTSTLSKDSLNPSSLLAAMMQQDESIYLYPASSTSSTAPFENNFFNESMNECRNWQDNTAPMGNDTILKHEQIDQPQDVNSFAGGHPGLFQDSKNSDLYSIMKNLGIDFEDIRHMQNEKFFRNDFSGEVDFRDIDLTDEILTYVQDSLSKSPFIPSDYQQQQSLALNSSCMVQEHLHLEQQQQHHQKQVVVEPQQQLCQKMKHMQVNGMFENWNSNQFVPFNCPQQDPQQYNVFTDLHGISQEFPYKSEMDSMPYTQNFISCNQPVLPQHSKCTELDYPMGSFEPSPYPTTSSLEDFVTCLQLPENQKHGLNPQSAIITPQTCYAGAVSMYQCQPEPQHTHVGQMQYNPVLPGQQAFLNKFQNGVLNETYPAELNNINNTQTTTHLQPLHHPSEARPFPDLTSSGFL
SMILES,Potency [1],Potency [2],Potency [3],outcome [4],outcome [5],Potency [6],outcome [7],Potency [8],outcome [9],outcome [10],outcome [11],outcome [12],outcome [13],outcome [14],outcome [15],outcome [16],outcome [17],outcome [18],outcome [19],outcome [20]
CCC(C)C(C)=O (stereo not drawn),inactive,inactive,inactive,inactive,inactive,inactive,inactive,inactive,inactive,inactive,inactive,inactive,inactive,inactive,inactive,inactive,,,,
N#Cc1cscn1,inactive,inactive,54.9 µM (active),inactive,inactive,inactive,inactive,inactive,inactive,,inactive,inactive,inactive,,,inactive,inactive,,,
OC[C@@H](O)C(O)[C@@H](O)CO (stereo partly drawn),inactive,inactive,inactive,inactive,inactive,,inactive,inactive,inactive,inactive,inactive,inactive,,,,,,inactive,inactive,
CC(C)(C)NC[C@H](O)COc1cccc2c1CCCC2=O,inactive,inactive,inactive,inactive,inactive,inactive,inactive,,inactive,,inactive,inactive,inactive,inactive,,,,inactive,,
COC(=O)CCCCC(=O)O,inactive,inactive,inactive,inactive,,inactive,inactive,inactive,inactive,inactive,inactive,,inactive,,,inactive,,inactive,inactive,
CC(=O)O[C@@H]1CC2CCC1(C)C2(C)C (stereo partly drawn),inactive,inactive,inactive,inactive,inactive,inactive,inactive,,inactive,,inactive,inactive,inactive,inactive,inactive,inactive,inactive,,,
NC(=O)[C@@H]1CSSCCC(=O)N[C@@H](CCCCN=C(N)N)C(=O)NCC(=O)N[C@@H](CC(=O)O)C(=O)N[C@@H](Cc2c[nH]c3ccccc23)C(=O)N2CCC[C@H]2C(=O)N1 ([Mpa][hArg]GDWPC-NH2; disulfide 1-7),inactive,inactive,inactive,inactive,,inactive,inactive,inactive,inactive,inactive,inactive,inactive,inactive,inactive,inactive,inactive,inactive,inactive,,inactive
CCCCC1CCC(O)CC1 (stereo not drawn),inactive,inactive,inactive,inactive,inactive,inactive,inactive,,inactive,inactive,inactive,,inactive,inactive,inactive,inactive,inactive,inactive,inactive,inactive
CC(=O)CCC1=C(C)CCCC1(C)C,inactive,inactive,inactive,inactive,inactive,inactive,inactive,,inactive,inactive,inactive,inactive,inactive,,,,,,inactive,
CC1(C)CC(OC(=O)CCCCCCCCC(=O)OC2CC(C)(C)NC(C)(C)C2)CC(C)(C)N1,inactive,inactive,inactive,inactive,inactive,,inactive,inactive,inactive,inactive,inactive,,inactive,,inactive,inactive,,,,
CC1=C(C(=O)O)N2C(=O)[C@@H](NC(=O)[C@H](N)C3=CCC=CC3)[C@H]2SC1,inactive,inactive,inactive,inactive,inactive,inactive,inactive,inactive,inactive,inactive,inactive,,inactive,,,inactive,,,inactive,
OCC1(CO)COCOC1,inactive,inactive,inactive,inactive,inactive,inactive,inactive,inactive,inactive,inactive,,inactive,inactive,,,inactive,inactive,,inactive,inactive
C#CCN[C@@H]1CCc2ccccc21,inactive,inactive,inactive,inactive,inactive,inactive,inactive,,inactive,inactive,inactive,,inactive,,,inactive,,inactive,inactive,
CC(Oc1cc(Cl)ccc1Cl)C(=O)O (stereo not drawn),inactive,inactive,inactive,inactive,inactive,,inactive,inactive,inactive,,inactive,inactive,inactive,,,inactive,,inactive,inactive,
Cc1ccc(C)c([N+](=O)[O-])c1,inactive,inactive,inactive,inactive,inactive,,inactive,inactive,inactive,inactive,inactive,inactive,inactive,inactive,,inactive,,inactive,inactive,
ONc1ccccc1,60.5 µM (active),inactive,inactive,inactive,inactive,,inactive,inactive,inactive,inactive,inactive,inactive,inactive,inactive,,inactive,,,inactive,
O=C(NCN1CCOCC1)c1cnccn1,inactive,inactive,inactive,inactive,inactive,inactive,inactive,inactive,inactive,inactive,inactive,,inactive,,,inactive,,,inactive,
c1ccc2cnccc2c1,inactive,inactive,inactive,inactive,inactive,,inactive,inactive,inactive,inactive,inactive,inactive,inactive,,,,,inactive,,
CC(=O)O[C@H]1C[C@@H]2CC[C@@]1(C)C2(C)C,inactive,inactive,inactive,inactive,inactive,inactive,inactive,,inactive,,inactive,,inactive,inactive,,inactive,inactive,inactive,,inactive
